In the supplement of paper PMC9477273 one finds maximum fold change data, which are given here for twelve molecules.

The structures appear in SMILES notation.

The subject of this assay is DRIVER-selected RNA biosensor (aptazyme) pool. Briefly: maximum fold change of ribozyme cleavage across biosensor pool versus no-compound control; higher = stronger biosensor response (ligand inhibits cleavage). The settings on record: 10 µM. The procedure, abridged:
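Fold change of cleavage, the ratio of cleaved:uncleaved read fractions versus a no-compound condition corrected with reference sequences, is given as the maximum over all biosensors. It was measured by CleaveSeq on a pool of 1,730 array-resynthesized ribozyme biosensors transcribed by T7 with 9 mM rNTPs for 15–30 min at 37°C in the presence of one compound at 10 µM final, added from a 10x DMSO stock. After reverse transcription at 50°C, cleaved and uncleaved products were PCR-barcoded and counted by Illumina sequencing.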
In turn, `CCOC(=O)/C(=CC=CN1CCOCC1)/C(=O)C` had a maximum fold change of 1.94.
The molecule `c1cc(-c2nc3cc(Oc4ccc5[nH]c(-c6ccncc6)nc5c4)ccc3[nH]2)ccn1` showed a maximum fold change of 14.3.
`CCOc1ccc(CCNC(=O)Cn2ccc3cc(S(=O)(=O)N4CCCC4)ccc32)cc1` registered a maximum fold change of 3.07.
Turning to `Cc1cccc(CNCc2c(C(=O)O)c(C)n(Cc3c(F)cccc3Cl)c2C)c1`, the maximum fold change came out at 1.89.
The value for `O=C(c1ccc(CS(=O)c2cccc(Cl)c2)o1)N1CCN(C2CCCCC2)CC1` (configuration not stated) was 2.71; that for `O=C1Nc2cc(C(=O)N3CCN(c4ccco4)CC3)ccc2N/C1=C\C(=O)c1ccc(Cl)cc1` was 5.38.
`N#C/C(=Cc1c(Oc2ccc(c(c2)C)Cl)nc2n(c1=O)cccc2)/C(=O)N1CCCCC1` showed a maximum fold change of 2.6.
The value for `Cc1ccc(-c2nc(CS(=O)(=O)CC(=O)NCCCN(C)Cc3ccccc3)c(C)o2)cc1` was 3.58; that for `CCN1CCN(CCCNC(=O)c2ccc3c(c2)NC(=O)/C(=C/C(=O)c2ccc(OC)cc2)N3)CC1` was 8.68.
The molecule `Cc1c[n+]([O-])n(-c2ccc(C(=O)O)cc2)n1` displayed a maximum fold change of 2.15.
With `CCCCNCc1c(C(=O)O)c(C)n(Cc2cc(C)ccc2C)c1C` the figure was 2.79.
The molecule `c1sc2c(c1CN1CCC3(CC1)OCCO3)CCCC2` gave a maximum fold change of 2.61.
